From the supplement of paper PMC12645437, “Orthogonal IMiD-Degron Pairs Induce Selective Protein Degradation in Cells” (ACS Chemical Biology, 2025) come the findings set out here.

The full ranking holds about 8,300 sequences; the median of “log2 fold change of degron read counts, EGFP-low vs EGFP+ sorted cells (limma voom), compound-induced degradation” is about -1.1, and the highest 2% start at about 3.2. The full list was thinned out, with the highest values kept by preference.

In this assay the target is T1, CRBN, Q96SW2.
T1 chain: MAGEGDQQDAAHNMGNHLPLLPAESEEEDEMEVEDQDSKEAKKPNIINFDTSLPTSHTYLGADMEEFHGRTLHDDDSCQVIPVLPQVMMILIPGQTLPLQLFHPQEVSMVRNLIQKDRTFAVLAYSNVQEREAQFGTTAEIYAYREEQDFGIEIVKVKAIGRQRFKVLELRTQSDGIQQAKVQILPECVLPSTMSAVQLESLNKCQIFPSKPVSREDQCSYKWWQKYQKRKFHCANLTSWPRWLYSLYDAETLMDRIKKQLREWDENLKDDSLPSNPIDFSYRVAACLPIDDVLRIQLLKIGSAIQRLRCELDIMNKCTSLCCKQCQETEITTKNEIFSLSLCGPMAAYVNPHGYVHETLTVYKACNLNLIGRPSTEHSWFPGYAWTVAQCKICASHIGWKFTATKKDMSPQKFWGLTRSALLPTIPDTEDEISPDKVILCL
Put plainly: log2 fold change of degron read counts, EGFP-low vs EGFP+ sorted cells (limma voom), compound-induced degradation; higher = more compound-induced degradation of the degron-EGFP fusion; degrons are variants of IKZF1/3 zinc finger 2; compound dose not given here. The following applies: Jurkat, 18 h.

Where [1] appears, read: compound: compound 19 (5-tert-butyl-thalidomide).
[2] abbreviates: compound: compound 22 (5-morpholino-thalidomide).
[3] abbreviates: compound: compound 33 (diphenyl IMiD analogue).
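Also: pooled lentiviral library of zinc finger degron-EGFP fusions in mCherry-positive Jurkat cells, FACS-sorted after compound exposure, with degron abundance counted by next-generation sequencing.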

On to LACEICGFFCTQKGNLLRHIKL [46L_47A_49E_50I_52G_53F_54F_55C_67L_, Q9UKT9], for which the “log2 fold change of degron read counts” value by setting is: under setting [1], 1.23; under setting [2], 0.591; under setting [3], 0.235; (compound: thalidomide) 0.329.
Take FKCEICGHCFTQKGNLLRHIKL [46F_47K_49E_50I_52G_53H_54C_55F_67L_, Q9UKT9]: the “log2 fold change of degron read counts” value under setting [1] is -2.38, the “log2 fold change of degron read counts” value under setting [2] was -3.82, the “log2 fold change of degron read counts” value under setting [3] is -3.48 and the “log2 fold change of degron read counts” value (compound: thalidomide) was -2.98.
The like results for FQCEICGHGFTQKGNLLRHIKL [46F_47Q_49E_50I_52G_53H_54G_55F_67L_, Q9UKT9] were, in that order, -3.85, -4.27, -2.95 and -2.21.
On to LFCNQCGFYCTQKGNLLRHIKL [46L_47F_49N_50Q_52G_53F_54Y_55C_67L_, Q9UKT9], for which the “log2 fold change of degron read counts” value under setting [1] is -0.734, the “log2 fold change of degron read counts” value under setting [2] is -0.67, the “log2 fold change of degron read counts” value under setting [3] is -0.837 and the “log2 fold change of degron read counts” value (compound: thalidomide) was -0.422.
Regarding FVCPICGALFTQKGNLLRHIKL [46F_47V_49P_50I_52G_53A_54L_55F_67L_, Q9UKT9], the “log2 fold change of degron read counts” value is -0.961 under setting [1], 0.498 under setting [2], 1.25 under setting [3] and 1.5 (compound: thalidomide).
In the same order, the values of FNCPICGARFTQKGNLLRHIKL [46F_47N_49P_50I_52G_53A_54R_55F_67L_, Q9UKT9] are 2.1, 1.39, -0.35 and 0.971.
FSCPICGARFTQKGNLLRHIKL [46F_47S_49P_50I_52G_53A_54R_55F_67L_, Q9UKT9]: the “log2 fold change of degron read counts” value under setting [1] is 2.63, the “log2 fold change of degron read counts” value under setting [2] was found to be 2.4, the “log2 fold change of degron read counts” value under setting [3] was 0.555 and the “log2 fold change of degron read counts” value (compound: thalidomide) was found to be 1.65.
For FWCPICGARFTQKGNLLRHIKL [46F_47W_49P_50I_52G_53A_54R_55F_67L_, Q9UKT9], the “log2 fold change of degron read counts” value came out at 2.78 under setting [1], 3.66 under setting [2], 1.23 under setting [3] and 1.15 (compound: thalidomide).
In the same order, the values of FGCPICGARFTQKGNLLRHIKL [46F_47G_49P_50I_52G_53A_54R_55F_67L_, Q9UKT9] are 3.39, 2.28, 0.0226 and 1.05.
In the same order, the values of FECPICGARFTQKGNLLRHIKL [46F_47E_49P_50I_52G_53A_54R_55F_67L_, Q9UKT9] are 0.918, -0.107, 1.75 and 3.37.
Take FVCPICGARFTQKGNLLRHIKL [46F_47V_49P_50I_52G_53A_54R_55F_67L_, Q9UKT9]: the “log2 fold change of degron read counts” value reads like this: under setting [1], 0.924; under setting [2], 2.47; under setting [3], 0.874; (compound: thalidomide) 2.71.
The like results for FYCPICGARFTQKGNLLRHIKL [46F_47Y_49P_50I_52G_53A_54R_55F_67L_, Q9UKT9] were, in that order, 2.38, 2.5, 0.405 and -0.0683.
Take FSCPICGALFTQKGNLLRHIKL [46F_47S_49P_50I_52G_53A_54L_55F_67L_, Q9UKT9]: the “log2 fold change of degron read counts” value by setting is: under setting [1], 0.486; under setting [2], -0.0754; under setting [3], 2.59; (compound: thalidomide) 0.134.
In the same order, the values of FQCPICGALFTQKGNLLRHIKL [46F_47Q_49P_50I_52G_53A_54L_55F_67L_, Q9UKT9] are -1.04, 1.75, 1.86 and 3.37.
With FLCPICGARFTQKGNLLRHIKL [46F_47L_49P_50I_52G_53A_54R_55F_67L_, Q9UKT9], the “log2 fold change of degron read counts” value was 0.407 under setting [1], -0.333 under setting [2], 0.469 under setting [3] and 1.92 (compound: thalidomide).
In the same order, the values of FRCPICGARFTQKGNLLRHIKL [46F_47R_49P_50I_52G_53A_54R_55F_67L_, Q9UKT9] are -0.853, -0.665, -0.334 and 0.377.
The like results for FWCNQCGRQFTQKGNLLRHIKL [46F_47W_49N_50Q_52G_53R_54Q_55F_67L_, Q9UKT9] were, in that order, -1.77, -1.3, -1.46 and -1.87.
Turning to FACEICGRNFTQKGNLLRHIKL [46F_47A_49E_50I_52G_53R_54N_55F_67L_, Q9UKT9], the “log2 fold change of degron read counts” value under setting [1] was -0.441, the “log2 fold change of degron read counts” value under setting [2] was -1.8, the “log2 fold change of degron read counts” value under setting [3] is -2.25 and the “log2 fold change of degron read counts” value (compound: thalidomide) is -1.66.
